Here are results for 23 compounds from PubChem BioAssay (NCATS).

Inconclusive results are not listed. Activity calls are given as the source filed them. The call rests on the fitted dose curve; in most records, active means well fitted cell-killing curve with a large enough effect; inconclusive means small, poorly fitted or top-dose-only effect; inactive means flat fitted curve, though single readings scatter.
On the % scale 0 is the no-effect control and ±100 the full control effect; potency means the concentration at half of the fitted maximal effect.

This assay in a line: Cell Viability - LYMP2-010 (AID 981). Further: nearly all actives have a fitted effect of over 55% in size. As to conditions: LYMP2-010 lymphoblastoid cell viability, qHTS; series mostly up to 92.2 µM; activity, negative = cytotoxicity: at the top concentration. The source says: NIH Chemical Genomics Center [NCGC]
NIH Molecular Libraries Screening Centers Network [MLSCN]
National Institutes of Environmental Health Sciences [NIEHS]
National Toxicology Program [NTP]
We have developed a 1536-well cell-based assay for quantitative high throughput screening (qHTS) against a number of cell lines to determine in vitro cytotoxicity of small molecules. This particular assay uses a human lymphoblastoid cell line (LYMP2-010) purchased from Coriell Institute for Medical Research.
NCGC Assay Protocol Summary:
The CellTiter-Glo luminescent cell viability assay (Promega) is a homogeneous method to measure the number of viable cells in culture. The end point readout of this assay is based on quantitation of intracellular ATP, an indicator of metabolic activity, using the luciferase reaction. Luciferase catalyzes the oxidation of beetle Luciferin to oxyluciferin and light in the presence of ATP. The luminescent signal is proportional to amount of ATP present.
Using the CellTiter-Glo luminescent cell viability assay, the amount of cellular ATP was measured in the lymphoblastoid cell line with complete culture medium following compound treatment for 24 hours. The assay was performed in opaque white Kalypsys 1536-well plates. In the screen, tetraoctylammonium bromide was used as positive control. Library compounds were measured for their ability to cause acute toxicity in the cell line, as reflected by a decrease in intracellular ATP levels, in a concentration-dependent manner. […] AC50 values were determined from concentration-response data modeled with the standard Hill equation.
qHTS protocol for CellTiter Glo lymphoblastoid cellular assay
[Step] [Parameter] [Value] [Description]
1. Reagent; 5 uL; 2500 lymphoblastoid cells/well
2. Time; 5 hr; 37 C incubation
4. Controls; 23 nL; Tetraoctylammonium bromide 6.4pM to 92 uM
5. Time; 24 hr; 37 C incubation
6. Reagent; 5 uL; CellTiter Glo reagent
7. Time; 30 min; Room Temperature
8. Detection; Luminescence; Viewlux plate reader
Keywords: cell viability, cytotoxicity, lymphoblastoid cell line, luminescence, NTPHTS, NTPHTS_NCGC, NIEHS, DSSTox, MLSMR, MLSCN, NIH Roadmap, qHTS, NCGC
(In general: qHTS replaces the single test concentration by a dilution series.)
As for `CCCCCCCCn1sccc1=O`, the Potency is 2.51 µM (active).

For the compound `O=[N+]([O-])c1cc(C(F)(F)F)cc([N+](=O)[O-])c1Cl`, the Potency is 31.6 µM (active). On the same count and under the same terms, under `O=Nc1ccc(Nc2ccccc2)cc1` stands 5.01 µM (active). In the case of `OC(c1ccc(Cl)cc1)(c1ccc(Cl)cc1)C(Cl)(Cl)Cl`, the “activity, negative = cytotoxicity” value was -7.8% (inactive). Still for that read-out and setting: the result for `Nc1ccccc1C(=O)OCCc1ccccc1` reads -9.35% (inactive). For `N#CSCSC#N`, the Potency was 3.98 µM (active). Turning to `ClC1=C(Cl)C(Cl)(Cl)C(Cl)=C1Cl`, the Potency was 5.01 µM (active). As for `FC(F)(F)c1ccc(Cl)cc1`, the “activity, negative = cytotoxicity” value was -9.82% (inactive).

As for `O=[N+]([O-])C(Br)Br`, the Potency is 7.94 µM (active).

`CC(=O)[O-].CC(=O)[O-].O.O.[Cd+2]`: the Potency was 39.8 µM (active). Still for that read-out and setting: the result for `C[C@@H]1CC[C@@]2(OC1)O[C@H]1[C@@H](O)[C@H]3[C@@H]4CC[C@H]5C[C@@H](O[C@@H]6O[C@H](CO)[C@H](O[C@@H]7O[C@H](CO)[C@@H](O)[C@H](O[C@@H]8OC[C@@H](O)[C@H](O)[C@H]8O)[C@H]7O[C@@H]7O[C@H](CO)[C@@H](O)[C@H](O[C@@H]8O[C@H](CO)[C@@H](O)[C@H](O)[C@H]8O)[C@H]7O)[C@H](O)[C@H]6O)[C@H](O)C[C@]5(C)[C@H]4CC[C@]3(C)[C@H]1[C@@H]2C` reads 20 µM (active). On to `c1cc(OCC2CO2)cc(OCC2CO2)c1` (stereo not drawn), for which the Potency is 31.6 µM (active). For `CN(C)c1ccc(N=O)cc1`, the Potency is 0.631 µM (active). `CC/C(=C(\c1ccccc1)c1ccc(OCCN(C)C)cc1)c1ccc(O)cc1`: the Potency was 50.1 µM (active).

As for `C=CC(=O)OCC(CO)(COC(=O)C=C)COC(=O)C=C`, the Potency was 3.98 µM (active). Turning to `C#CCO`, the “activity, negative = cytotoxicity” value is -15.8% (inactive). On to `Clc1ccc(C(c2ccc(Cl)cc2)C(Cl)Cl)cc1`, for which the “activity, negative = cytotoxicity” value was -7.03% (inactive). In the case of `CC(C)CC(C)Nc1ccc(Nc2ccccc2)cc1` (stereo not drawn), the Potency was 39.8 µM (active).

Turning to `[Cd+2].[Cl-].[Cl-]`, the Potency is 50.1 µM (active). On the same count and under the same terms, the result for `[CH3][Hg][Cl]` reads 1.58 µM (active). Regarding `O=C(O)C1C(C(=O)O)C2(Cl)C(Cl)=C(Cl)C1(Cl)C2(Cl)Cl` (stereo not drawn), the “activity, negative = cytotoxicity” value is -1.59% (inactive). Regarding `O=C(CCl)c1ccccc1`, the Potency is 7.94 µM (active). `c1ccc2cc3c(cc2c1)-c1cccc2cccc-3c12`: the “activity, negative = cytotoxicity” value is -13.1% (inactive).
